APOBEC3A inh – inhibitors of human APOBEC3A DNA deaminase. recombinant A3A, FAM/TAMRA ssDNA deamination fluorescence. P31941. 0.41% of 330,000 active. inhibition, % at 20 µM;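 active = at least 40% inhibition at 20 µM here, with at most 30% in a related deaminase screen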
Target sequence (P31941 whole entry, looked up): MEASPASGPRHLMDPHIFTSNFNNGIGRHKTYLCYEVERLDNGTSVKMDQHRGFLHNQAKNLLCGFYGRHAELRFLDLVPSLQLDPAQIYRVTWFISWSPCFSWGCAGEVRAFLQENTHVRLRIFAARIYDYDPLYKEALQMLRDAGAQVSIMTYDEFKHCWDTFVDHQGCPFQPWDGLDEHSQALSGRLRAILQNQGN
HDAC3 inhib – blocks human histone deacetylase 3; 0.15% of 320,000 active; recombinant HDAC3, fluorogenic peptide/trypsin coupled, fluorescence; O15379; inhibition, % at 8.3 µM; in the data active = inhibition above about 26%, passing the limit was not always enough
LANA-H2A inh – blocks KSHV LANA binding to histone H2A/H2B; cell-free LANA-H2A/H2B peptide, fluorescence polarization; inhibition, % (concentration not given with the values); 0.6% of 320,000 active; in the data active = inhibition mostly above about 10%, no sharp cut-off; inactive = mostly below about 6.7%
APOBEC3G inh – blocks human APOBEC3G single-stranded DNA deamination; Q9HC16; recombinant A3G, ssDNA deamination FAM/TAMRA fluorescence; inhibition, % at 20 µM; 0.28% of 330,000 active;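 active = inhibition of at least 40% at 20 µM, with no more than 30% in the related APOBEC3A deaminase screen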
Numbers stand for hits; – = inactive; · = no result shown; + = active, no number. Only some compounds are listed: those with a hit (about 1.4% of all), similar ones and a draw of the others.

SMILES	APOBEC3A inh	HDAC3 inhib	LANA-H2A inh	APOBEC3G inh
COCCn1c(SCC(=O)N2CCc3ccccc32)nc2c(c1=O)SC(C)C2 (stereo not given)	–	–	8.1	–
Cc1cccc(-n2c(SCC(=O)c3c(N)n(C4CC4)c(=O)[nH]c3=O)nnc2N2CCOCC2)c1	–	–	–	–
COc1cccc(C(=O)N/N=C/c2ccc(OC3CSC3)cc2)c1	–	–	46	–
COc1ccc(OC)c(CC(=O)Nc2cc(S(=O)(=O)N3CCCCC3)ccc2C)c1	–	–	71.4	–
Oc1ccccc1/C=N/Nc1ncc(Br)cn1	·	–	+	·
O=C(C[C@@H]1C/C=C\C[C@@H](NC(=O)OCC2c3ccccc3-c3ccccc32)C(=O)OCCNC1=O)N[C@@H](CO)Cc1ccccc1	–	–	+	–
O=C1CN(S(=O)(=O)c2ccccc2)c2ccccc2N1	–	–	–	–
C#CCOCCOCCOCCNc1nc(N2CCN(C(=O)CCCCCCCCCCNC(=O)[C@@H](CCSC)n3cc(CCO)nn3)CC2)nc(N2CCN(C(=O)CCCCCCCCCCNC(=O)[C@H](CCCN=C(N)N)n3cc(C[C@@H](C)CC)nn3)CC2)n1	–	69	–	–
O=C(N/N=C/c1cccnc1)c1cc(O)c(O)c(O)c1	–	–	–	–
COc1ccc2[nH]c3c(c2c1)CCN1C(=O)C(CC(=O)NCCc2ccccn2)C[C@H](C(=O)N2CCOCC2)[C@@]31CCC1CCCC1 (stereo not given in full)	–	·	·	–
CCSc1nnc(SCC(=O)Nc2cc(C)on2)s1	–	–	–	–
O=c1c(/C=C(\O)c2ccc(F)cc2)nc2ccccc2n1-c1ccccc1	–	–	-3.4	–
Cc1ccc(NC(=O)CN(C)C(=O)c2cc3c(s2)CCCCC3)cc1	–	–	21.4	–
CCNc1c2c3c(cccc3n(C)c1=O)C(=O)c1ccccc1-2	–	–	44	–
COCCNC(=O)CN(Cc1ccccc1)C(=O)CCC(=O)Nc1nccs1	–	–	–	–
Cc1ccccc1OCCC(=O)OCC(=O)Nc1ccc2[nH]c(=O)[nH]c2c1	–	–	–	–
Cc1ccc(S(=O)(=O)N2CCCN(C(=O)c3cc4ccccc4[nH]3)CC2)cc1	–	–	–	–
Cc1cc(C)c(S(=O)(=O)N2CCN(C(=O)c3cc4ccccc4oc3=O)CC2)c(C)c1	–	–	–	–
CCCN1CC=C2C(C#N)=C(N)C(C#N)(C#N)C(c3cccc(OC)c3OC)C2C1 (stereo not given)	–	–	17	–
O=C(COC(=O)c1cc2c(s1)CCCC2)Nc1ccc(Cl)cn1	–	–	–	–
Cc1ccc(S(=O)(=O)n2nc(OC(=O)c3ccco3)cc2N)cc1	–	58	–	–
Cc1ccc(COc2ccc(/C=N/O)cc2)cc1	–	–	–	–
CC(C)Oc1cccc(C(=O)C2CCCN(C(=O)c3cncs3)C2)c1 (stereo not given)	–	–	–	–
CCN(C(=O)COC(=O)c1ccc(=O)n(Cc2ccccc2)n1)C1CCS(=O)(=O)C1 (stereo not given)	–	·	·	–
O=C(c1ccccn1)N(CC1CCCO1)C1(C(=O)NC2CCCCC2)CCCCC1 (stereo not given)	–	–	24.9	–
SMILES	APOBEC3A inh	HDAC3 inhib	LANA-H2A inh	APOBEC3G inh
Oc1ccccc1/C=N/Nc1ccccc1	–	–	–	–
CCN(CC)S(=O)(=O)c1ccc(N2CCc3cc(OC)c(OC)cc3C2)nc1	–	–	–	–
N#CC1=C(N)C(C#N)(C#N)[C@H](c2ccoc2)[C@H]2CN(Cc3ccccc3)CC=C12	–	–	23	–
O=C(Nc1ccc(S(=O)(=O)Nc2ncccn2)cc1)C12CC3CC(CC(Cl)(C3)C1)C2	–	–	–	–
Cc1ccc(C(=O)n2cnnc2N)cc1	–	44.5	–	–
Cc1ccn2nc(C(=O)OCC(=O)N(CC(C)C)C3CCS(=O)(=O)C3)nc2n1 (stereo not given)	–	–	80.3	–
CN1CC=C2C(C#N)=C(N)C(C#N)(C#N)[C@H](c3ccoc3)[C@H]2C1	–	–	18	–

Assay outcomes (PubChem)
